Measured values published in PubChem BioAssay (EPA / NIEHS).
Records with an inconclusive call do not appear. The source made the active and inactive calls. Rule for the calls: active = hit-call score of the fitted dose curve at least 0.9, where 1 is the maximum; inconclusive = response in the unintended direction; inactive = score below 0.9.

Experiment: Tanguay_ZF_120hpf_SWIM_legacy: (Legacy) Oregon State University Tanguay Lab 120 Hour Post-fertilization zebrafish Assay for Swim Bladder Malformation (AID 2283654);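 note: swim bladder malformation in each larva scored yes or no under brightfield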
Experimental: Tanguay_ZF_120hpf_legacy is a whole embryo, multiplexed endpoint assay using zebrafish larvae exposed for 120 hours post fertilization on a 96-well plate.Tanguay_ZF_120hpf_SWIM_legacy is one of one assay component(s) measured or calculated from the Tanguay_ZF_120hpf_legacy assay. It is designed to make measurements of zebrafish development as detected with brightfield microscopy of developing zebrafish embryos.Data from the assay component Tanguay_ZF_120hpf_SWIM_legacy was analyzed into 1 assay endpoints. This assay endpoint, Tanguay_ZF_120hpf_SWIM_legacy, was analyzed in the positive analysis fitting direction relative to DMSO as the negative control and baseline of activity. Using a type of morphology reporter, gain-of-signal activity can be used to understand changes in developmentals as they relate to the whole embryo. To generalize the intended target to other relatable targets, this assay endpoint is annotated to the zebrafish development intended target family, where the subfamily is swim bladder morphogenesis.
Zebrafish husbandry: Tropical 5D wild-type adult zebrafish were housed in at an approximate density of 1000 per 100 gallon tank at the Sinnhuber Aquatic Research Laboratory, Oregon State University, Corvallis, OR. Each tank was kept at standard laboratory conditions of 28C on a 14-h light/10-h dark photoperiod in fish water consisting of reverse osmosis water supplemented with a commercially available salt (Instant Ocean). Spawning funnels were placed into the tanks the night prior, and embryos were collected and staged. To increase bioavailability, the chorion was enzymatically removed using pronase (63.6mg/ml, >/= 3.5U/mg, Sigma-Aldrich: P5147) at 4 hours post fertilization (hpf) using a custom automated dechorionator.Chemical exposures: Six hpf dechorionated embryos were placed 1 embryo per well in a 96-well plate prefilled with 90 ul of EM using automated embryo placement systems (AEPS). Ten microliters of each row of dilution plate 2 was added to 2 exposure plates. The final DMSO concentration used was 0.64% (vol/vol). Thirty-two embryos were also exposed to 5uM trimethyltin chloride (positive control). Plates were sealed to prevent evaporation and foil covered to reduce light exposure and kept in a 28C incubator. Embryos were statically exposed until 120 hpf. At 24 hpf, embryos were assessed for photomotor response using a custom photomotor response analysis tool (PRAT) and for developmental toxicity endpoints (MO24: mortality at 24 hpf, DP: developmental progression, SM: spontaneous movement, and NC: notochord distortion). At 120 hpf, locomotor activity was measured using Viewpoint Zebralab and assessed for 18 endpoints. Zebrafish acquisition and analysis program (ZAAP), a custom program designed to inventory, acquire, and manage zebrafish data, was used to collect developmental endpoints as either present or absent (i.e., binary responses were recorded). If mortality occurred for an embryo (at either 24 or 120 hpf), the non-mortality endpoints were not measured.

Row | SMILES | outcome
1 | COc1ccccc1N | inactive
2 | O=C(N[C@H]1CN2CCC1CC2)c1ccc2c(c1)OCCO2 | inactive
3 | Clc1cccc(Cl)c1 | inactive
4 | CCCCCCCCCCCCc1cccc(S(=O)(=O)O)c1 | inactive
5 | Oc1c(Cl)cc(Cl)cc1Cl | inactive
6 | CC(C)(C)c1ccccc1O | inactive
7 | Oc1cc(Cl)c(Cl)cc1Cl | inactive
8 | CN(C)C(=S)S | inactive
9 | N#Cc1cccnc1 | inactive
10 | CC(C)O.CC(C)O.OCCN(CCO)CCO.OCCN(CCO)CCO.[Ti] | inactive
11 | Clc1cccc(Cl)c1Cl | inactive
12 | Cc1cc(C)cc(C)c1 | inactive
13 | O=C(O)C1(c2ccc3c(c2)OC[C@H](Cc2ccc(-c4ccccc4)cc2)[C@H]3O)CCCC1 | inactive
14 | OCCN(CCO)CCO | inactive
